nsP2pro inh = blocks chikungunya virus nsP2 protease peptide cleavage | Q8JUX6 | FRET peptide cleavage, nsP2pro, fluorescence 1 h | Potency, µM (doses to about 24.9 µM), for inactives: top-dose activity change, negative = inhibition, hits mostly inhibitors | 1.1% of 31,000 active; further: nearly all actives have a fitted effect of over 60% in size
Target sequence (Q8JUX6 whole entry, looked up): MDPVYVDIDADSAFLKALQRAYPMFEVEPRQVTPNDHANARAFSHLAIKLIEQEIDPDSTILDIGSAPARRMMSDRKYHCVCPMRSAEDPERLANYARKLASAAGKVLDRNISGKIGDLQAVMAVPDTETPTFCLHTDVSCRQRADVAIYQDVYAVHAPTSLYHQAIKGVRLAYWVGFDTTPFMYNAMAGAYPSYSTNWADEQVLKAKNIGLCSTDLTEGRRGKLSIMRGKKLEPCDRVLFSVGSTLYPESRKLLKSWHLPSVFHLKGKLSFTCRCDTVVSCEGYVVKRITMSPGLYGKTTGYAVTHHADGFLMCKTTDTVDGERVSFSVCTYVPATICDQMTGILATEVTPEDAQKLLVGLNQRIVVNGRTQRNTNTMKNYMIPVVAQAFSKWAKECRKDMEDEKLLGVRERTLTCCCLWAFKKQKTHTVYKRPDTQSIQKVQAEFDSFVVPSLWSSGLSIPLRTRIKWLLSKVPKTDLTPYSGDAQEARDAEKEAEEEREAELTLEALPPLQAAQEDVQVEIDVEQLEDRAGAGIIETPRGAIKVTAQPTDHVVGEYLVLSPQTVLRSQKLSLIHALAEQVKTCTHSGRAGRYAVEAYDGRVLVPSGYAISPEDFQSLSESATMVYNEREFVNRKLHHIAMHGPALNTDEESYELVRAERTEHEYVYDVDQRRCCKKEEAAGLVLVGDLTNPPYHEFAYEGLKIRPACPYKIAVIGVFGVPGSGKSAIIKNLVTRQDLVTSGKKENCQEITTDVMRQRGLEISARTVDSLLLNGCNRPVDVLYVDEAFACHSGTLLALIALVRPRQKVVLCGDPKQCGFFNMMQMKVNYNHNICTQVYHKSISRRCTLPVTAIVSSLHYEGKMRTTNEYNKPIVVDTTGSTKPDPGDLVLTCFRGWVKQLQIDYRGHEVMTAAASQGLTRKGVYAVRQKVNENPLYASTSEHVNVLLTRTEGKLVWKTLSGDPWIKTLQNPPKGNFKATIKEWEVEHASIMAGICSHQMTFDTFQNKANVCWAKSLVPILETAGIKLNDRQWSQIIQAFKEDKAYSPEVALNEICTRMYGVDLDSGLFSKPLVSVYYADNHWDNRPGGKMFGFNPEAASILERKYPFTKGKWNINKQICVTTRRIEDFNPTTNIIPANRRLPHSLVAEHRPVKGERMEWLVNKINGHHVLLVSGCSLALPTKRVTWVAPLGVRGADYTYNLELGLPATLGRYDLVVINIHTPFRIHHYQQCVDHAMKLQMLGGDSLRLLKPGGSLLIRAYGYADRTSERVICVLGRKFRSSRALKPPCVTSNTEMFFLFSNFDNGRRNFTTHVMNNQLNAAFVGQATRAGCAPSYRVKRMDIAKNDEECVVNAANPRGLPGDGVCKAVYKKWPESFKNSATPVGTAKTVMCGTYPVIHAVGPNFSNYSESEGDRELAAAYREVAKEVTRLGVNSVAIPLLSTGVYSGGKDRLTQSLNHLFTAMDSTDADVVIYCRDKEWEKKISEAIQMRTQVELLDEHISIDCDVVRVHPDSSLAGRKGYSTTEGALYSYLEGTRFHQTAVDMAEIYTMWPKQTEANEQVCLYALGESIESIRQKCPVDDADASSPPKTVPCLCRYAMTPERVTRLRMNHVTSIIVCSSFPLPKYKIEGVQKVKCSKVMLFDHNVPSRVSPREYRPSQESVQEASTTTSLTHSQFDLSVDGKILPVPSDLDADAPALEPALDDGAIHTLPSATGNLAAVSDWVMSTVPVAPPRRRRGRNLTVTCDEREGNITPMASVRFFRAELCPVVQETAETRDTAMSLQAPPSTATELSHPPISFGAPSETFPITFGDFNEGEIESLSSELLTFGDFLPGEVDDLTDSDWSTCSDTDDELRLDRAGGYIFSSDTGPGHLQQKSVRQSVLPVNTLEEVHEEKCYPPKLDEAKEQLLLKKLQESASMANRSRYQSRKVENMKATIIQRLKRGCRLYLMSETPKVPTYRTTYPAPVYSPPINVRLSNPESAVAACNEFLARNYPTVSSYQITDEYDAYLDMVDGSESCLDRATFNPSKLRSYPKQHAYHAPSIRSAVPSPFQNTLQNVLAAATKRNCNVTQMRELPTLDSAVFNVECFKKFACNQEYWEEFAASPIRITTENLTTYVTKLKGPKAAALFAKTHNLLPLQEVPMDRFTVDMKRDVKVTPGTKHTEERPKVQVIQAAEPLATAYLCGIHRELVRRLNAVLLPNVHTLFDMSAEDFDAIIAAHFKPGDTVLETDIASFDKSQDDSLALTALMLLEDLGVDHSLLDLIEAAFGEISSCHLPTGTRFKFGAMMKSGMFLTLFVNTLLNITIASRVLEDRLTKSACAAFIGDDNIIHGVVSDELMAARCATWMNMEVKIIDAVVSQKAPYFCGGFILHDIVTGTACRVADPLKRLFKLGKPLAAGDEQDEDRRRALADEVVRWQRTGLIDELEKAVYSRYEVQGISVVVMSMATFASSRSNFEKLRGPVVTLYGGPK
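FRET cleavage of 2.5 uM peptide 2 by 150 nM CHIKV protease domain at pH 8.0 (Tris, Tween 20). Compounds at 7 concentrations (up to 25 uM) preincubated 15 min. Fluorescence read after 1 h at room temperature.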
CHIKV nsP2 cell = inhibits CHIKV nsP2 protease in cells; Potency, µM (top dose mostly 51.1 µM), inactives show at the highest dose activity change, negative = inhibition, hits mostly inhibitors; cell-based CHIKV nsP2 protease reporter assay; AID 1964100; shares compounds with nsP2pro inh; 10% of 450 active; further: nearly all actives have a fitted effect of over 70% in size
NSP2 full ctr = full-length CHIKV NSP2 protease inhibition, selectivity; shares compounds with nsP2pro inh; Full-length CHIKV NSP2 protease enzymatic counterscreen; 39% of 410 active; Potency, µM (titrated, usually from 50.7 µM), inactives show at the top dose activity change, negative = inhibition, usual class: inhibitors; further: nearly all actives have a fitted effect of over 65% in size
Furin counter = human furin inhibition, counterscreen for nsP2pro inhibitors | shares compounds with nsP2pro inh | Recombinant human furin enzymatic counterscreen, fluorogenic substrate | Potency, µM (highest dose often 50.6 µM), for inactives: at the top dose activity change, negative = inhibition, actives largely listed as inhibitors | 6% of 410 active | AID 1964102
NS23 peptide cs = selectivity test for CHIKV nsP2 protease inhibitors: endogenous NS2/3 peptide; shares compounds with nsP2pro inh; Purified CHIKV nsP2 protease, endogenous NS2/3 peptide cleavage; Potency, µM (series often up to 51 µM), for inactives: at the highest dose activity change, negative = inhibition, most hits filed as inhibitors; 34% of 410 active; further: nearly all actives have a fitted effect of over 55% in size
Papain cs = inhibits papain in a CHIKV nsP2 protease selectivity counterscreen; 5% of 410 active; purified papain protease activity, enzymatic inhibition; shares compounds with nsP2pro inh; Potency, µM (top dose mostly 51 µM), for the others: at the highest dose activity change, negative = inhibition, hits mostly inhibitors
nsP2pro confirm = confirmation of CHIKV nsP2 protease inhibitors. shares compounds with nsP2pro inh. 43% of 410 active. AID 1964105. Potency, µM (series often up to 25.5 µM), for the others: top-dose activity change, negative = inhibition, hits mostly inhibitors. CHIKV nsP2 protease enzymatic activity, qHTS; further: nearly all actives have a fitted effect of over 75% in size
HCV NS3 4A cs = HCV NS3/4A protease inhibition, counterscreen. shares compounds with nsP2pro inh. HCV NS3/4A protease biochemical counterscreen. Potency, µM (doses to about 50.9 µM), actives largely listed as inhibitors. 20% of 410 active; further: nearly all actives have a fitted effect of over 55% in size
* hit, by the source's call; [ ] = another dose, or the depositor's remark. The sample as a whole holds a higher share of hits than the screen did. The call rests on the fitted dose curve. On the % scale 0 is the no-effect control and ±100 the full control effect; potency means the concentration at half of the fitted maximal effect.

Results for COc1cccc(C(=O)CCN[C@@H](C)[C@H](O)c2ccccc2)c1 ?
nsP2pro inh: 1.6µM*; CHIKV nsP2 cell: 54%; NSP2 full ctr: 5.8µM*; Furin counter: -4%; NS23 peptide cs: 10µM*; Papain cs: -3%; nsP2pro confirm: 1.3µM*; HCV NS3 4A cs: inactive

How did CCCCCCCCCCCC(=O)OCN1C(=O)CCc2ccc(OCCCCN3CCN(c4cccc(Cl)c4Cl)CC3)cc21 do in these assays?
nsP2pro inh: -1%[5.1 µM]

What do the screens show for `O=C(c1cc(-c2ccc(Cl)cc2)on1)N(Cc1ccc(F)cc1)Cc1ccco1`?
nsP2pro inh: -8%

What do the screens show for `O=S(=O)(Nc1cccn2nc(C3CC3)nc12)c1cccnc1`?
nsP2pro inh: inconclusive; CHIKV nsP2 cell: -16%

What do the screens show for `O=C(O)/C=C/c1ccc(O)c(O)c1`?
nsP2pro inh: inconclusive; CHIKV nsP2 cell: -8%; NSP2 full ctr: -22%; Furin counter: -2%; NS23 peptide cs: 3%; Papain cs: -8%; nsP2pro confirm: -5%; HCV NS3 4A cs: inconclusive

How did S=C(SSC(=S)N1CCCCC1)N1CCCCC1 do in these assays?
nsP2pro inh: 2.5µM*; CHIKV nsP2 cell: 13µM*; NSP2 full ctr: 15µM*; Furin counter: -2%; NS23 peptide cs: 16µM*; Papain cs: -25%; nsP2pro confirm: 3.6µM*; HCV NS3 4A cs: inactive

What do the screens show for `Cc1cc(OCC(=O)N2CCN(CCc3ccncc3)CC2)ccc1Cl`?
nsP2pro inh: -14%

Results for CN1CCCC1c1nc(C2CN(S(=O)(=O)c3ccc(C#N)cc3)C2)no1 (stereo not drawn) ?
nsP2pro inh: 36%

What do the screens show for `CS(=O)(=O)c1ncc(Cl)c(C(=O)N(Cc2ccc(Cl)cc2)Cc2ccco2)n1`?
nsP2pro inh: 4.8µM*; CHIKV nsP2 cell: 2.6µM*; NSP2 full ctr: inconclusive; Furin counter: -6%; NS23 peptide cs: 4.1µM*; Papain cs: 2%; nsP2pro confirm: 2.2µM*; HCV NS3 4A cs: inactive

Results for Cc1ccc(-c2cc(C(=O)Nc3ccccc3)c3ccccc3n2)cc1C ?
nsP2pro inh: -12%

Results for O=C(Nc1cncc(Cc2ccccc2)c1)c1ccc(-c2cccc([N+](=O)[O-])c2)o1 ?
nsP2pro inh: -12%

What do the screens show for `Cc1c(C(=O)OCC2CCCC2)[nH]c2c1C(=O)CC(c1ccco1)C2` (stereo not drawn)?
nsP2pro inh: 4µM*; CHIKV nsP2 cell: inconclusive; NSP2 full ctr: -15%; Furin counter: -4%; NS23 peptide cs: -5%; Papain cs: -4%; nsP2pro confirm: 8%; HCV NS3 4A cs: inactive

What do the screens show for `CSCC(=O)N[C@H]1CCN2C(=O)c3cc(-c4ccc(Cl)cc4)ccc3NC(=O)[C@H]12`?
nsP2pro inh: inactive

Results for COC(=O)c1c(NC(=O)CCCOc2ccc(C)cc2)sc2c1CCCC2 ?
nsP2pro inh: -34%

What do the screens show for `Cc1ccccc1C1=CCN(c2ncc(NC(=O)c3ccc(Cl)cc3)cc2C(=O)O)CC1`?
nsP2pro inh: inconclusive; CHIKV nsP2 cell: -5%

What do the screens show for `COc1cc(O)cc(O[C@@H]2O[C@H](CO)[C@@H](O[C@@H]3OC[C@](O)(CO)[C@H]3O)[C@H](O)[C@H]2O)c1OC`?
nsP2pro inh: 17%[10 µM]

What do the screens show for `COc1cc(CCN)ccc1O`?
nsP2pro inh: inconclusive; CHIKV nsP2 cell: 8%; NSP2 full ctr: -3%; Furin counter: 3%; NS23 peptide cs: -4%; Papain cs: -8%; nsP2pro confirm: -15%; HCV NS3 4A cs: inactive

How did CC(=O)OC1CC2C(C)(C)C(=O)C=CC2(C)C2CC(=O)C3=C(CCC3C3=CC(O)OC3=O)C12C (stereo not drawn) do in these assays?
nsP2pro inh: -16%[10 µM]

What do the screens show for `COc1cccc(CNc2ccc([S+](=O)([O-])Nc3cc4ccccc4s3)cc2)c1O`?
nsP2pro inh: -67%

Results for Cc1ccsc1[C@@H]1CCN(Cc2ccc(-c3ccn[nH]3)o2)C[C@H]1O ?
nsP2pro inh: 3.5µM*; CHIKV nsP2 cell: inconclusive; NSP2 full ctr: inconclusive; Furin counter: 0%; NS23 peptide cs: inconclusive; Papain cs: -3%; nsP2pro confirm: 8µM*; HCV NS3 4A cs: inconclusive

How did Cc1nn(-c2ccc(C(F)(F)F)cc2)c(C)c1[C@@H]1C=C[C@@H](NCc2ccc(N(C)C)cc2)C1 do in these assays?
nsP2pro inh: 6%

How did O=c1[nH]c(-c2ccc(C(F)(F)F)cc2)nc2c1CSCC2 do in these assays?
nsP2pro inh: inconclusive; CHIKV nsP2 cell: 12%; NSP2 full ctr: -10%; Furin counter: 0%; NS23 peptide cs: -1%; Papain cs: -1%; nsP2pro confirm: -9%; HCV NS3 4A cs: inactive

Results for CN(C(=O)c1cc2nc(-c3ccco3)cc(C(F)(F)F)n2n1)c1ccc(OC(F)(F)Cl)cc1 ?
nsP2pro inh: -25%

How did O=C(Cc1ccc(Cl)c(Cl)c1)Nc1ccc(S(=O)(=O)O)cc1 do in these assays?
nsP2pro inh: inactive

How did CCNC(=O)N[C@@H]1C=C[C@@H](c2c(C)nn(-c3ccc(F)cc3)c2C)C1 do in these assays?
nsP2pro inh: 2%[39.2 µM]

What do the screens show for `CC(C)(C)c1ccc(CSc2nc3ncc(Br)cc3[nH]2)cc1`?
nsP2pro inh: inactive

What do the screens show for `CC(C)C1=CC2=CCC3[C@](C)(CCC[C@@]3(C)C(=O)O)C2CC1O` (stereo partly drawn)?
nsP2pro inh: 5%

Results for C[C@]12C=CC(=O)C=C1CC[C@@H]1[C@@H]2[C@@H](O)C[C@@]2(C)[C@H]1CC[C@]2(O)C(=O)COP(=O)(O)O ?
nsP2pro inh: 7%[5.1 µM]

Results for O[C@@H]1CO[C@H]2[C@@H]1OC[C@@H]2n1nnnc1Sc1ncccn1 ?
nsP2pro inh: -13%[39.2 µM]

What do the screens show for `COc1ccc(-c2cc([C@H]3CN4CC[C@H]3C[C@@H]4COC(=O)NC3CCCCC3)nc(C)n2)cc1`?
nsP2pro inh: inactive

Results for COc1cc(CCO)ccc1O[C@@H]1O[C@H](CO)[C@@H](O)[C@H](O)[C@H]1O ?
nsP2pro inh: inconclusive; CHIKV nsP2 cell: -6%[33.5 µM]; NSP2 full ctr: -27%[33.5 µM]; Furin counter: 8%[33.5 µM]; NS23 peptide cs: -8%[33.5 µM]; Papain cs: -7%[33.5 µM]; nsP2pro confirm: inconclusive; HCV NS3 4A cs: inactive

Assay outcomes deposited in PubChem BioAssay by National Center for Advancing Translational Sciences (NCATS).
